In PubChem BioAssay (NCATS) one finds Potency data, which are given here for 40 molecules.

Records with an inconclusive call do not appear. Where a call stands in place of a potency, no number is given. Active and inactive are the calls of the source. Calls follow the shape of the dose curve; as a rule, active = well fitted activation curve with a large enough effect; inconclusive = small, poorly fitted or top-dose-only effect; inactive = flat fitted curve, though single readings scatter. Bridge positions count the residues as written; N and C are the ends. Square brackets hold non-standard residues; d marks the D form. Side chains are listed from the residue outwards. Peptide text beside a SMILES is read from it. * marks the point of attachment. ξ: configuration not given here. Phg(4-OMe) = COc1ccc([C@H](N)C(=O)O)cc1; d(aIle) = CC[C@H](C)[C@@H](N)C(=O)O; d(aThr) = C[C@@H](O)[C@@H](N)C(=O)O; NMeF = CN[C@@H](Cc1ccccc1)C(=O)O; Isobutyryl = CC(C)C(=O)*; ξL = CC(C)CC(N)C(=O)O
Potency is read from the fitted curve at half-maximal effect.

The test is described as follows: qHTS for Activators of p53 Stress Response Pathway screened against the NCATS CANVASS Library (AID 1347388). The settings on record: p53RE-bla HCT-116, beta-lactamase reporter, 16 h; series mostly up to 46.1 µM. From the text: Natural products and their derivatives continue to be wellsprings of nascent therapeutic potential. However, many laboratories have limited resources for biological evaluation, leaving their previously isolated or synthesized compounds largely or completely untested. To address this issue, the Canvass library of natural products was assembled (https://tripod.nih.gov/canvass), in collaboration with academic and industry researchers, for quantitative high-throughput screening (qHTS) across a diverse set of cell-based and biochemical assays. The pure (>85% purity by liquid chromatography/mass spectrometry [LC/MS]) Canvass library of 346 natural products were submitted by 45 academic laboratories and companies around the world. We collected pure natural products to circumvent deconvolution and structure elucidation due to time and resource limitations. The library was formatted into 1536-well plates and evaluated in 50 qHTS (in an 11-pnt concentration series) bioassays with broad scope of disease-relevant mechanisms. The resulting data set from 50 different assays was then systematically analyzed to identify overall trends and specific natural products with interesting biological activities. Reported herein are the results of each individual qHTS and their corresponding assay protocol. This assay measures compound activation of the p53 signaling pathway in cells using a beta-lactamase reporter gene. The p53RE-bla HCT-116 cell line (Invitrogen) contains a stably integrated beta-lactamase reporter gene under control of the p53 response elements. The activation of the report gene under culture conditions can be detected by fluorescence intensity. National Center for Advancing Translational Sciences (NCATS), Rockville, MD National Institute of Health (NIH), Bethesda, Maryland
p53-screen protocol: 1. In black-clear bottom 1536-well plate, 5 uL of p53RE-bla HCT-116 cell suspension was dispensed using a Multidrop Combi (Thermo Fisher Scientific) at a final concentration of 4000 cells / well. 2. The assay plates were incubated for 5 hours at 37C, 5% CO2. 3. […] of compounds (in DMSO; columns 5-48), vehicle control DMSO, and positive control were pin transferred into the assay plates using the Kalypsis pin tool (Wako USA) equipped with a 1536-well pin heads. This yields a final CANVASS compound concentration of 0.4 nM - […]. 4. The assay plates were incubated for 16 hours at 37C, 5% CO2. 5. After incubation, 1 uL of CCF4 dye was added per well using the BioRAPTR dispenser 6. The plates were incubated for 2 hours at room temperature. 7. The fluorescence readout was obtained using the EnVision microplate reader (PerkinElmer) equipped with a 405 nm excitation and 460 nm and 530 nm emission filters. The ratio of 460 nm / 530 nm readout was calculated and used for data analysis. 8. To access cellular viability and compound toxicity, 4 uL of CellTiter-Glo was added to the wells using the BioRAPTR dispenser. 9. The assay plates were further incubated for 30 minutes at room temperature. 10. Luminescence signal was obtained using the ViewLux plate reader (PerkinElmer) using the clear emission filter and 1x binning, 2 second exposure settings.
With `C=C(Cl)[C@](Cl)(CBr)CC[C@@H](Br)C(C)(C)Cl`, the Potency entry was “inactive”. With `COC(=O)[C@@]12Oc3cccc(O)c3C(O)=C1C(=O)C[C@H](C)[C@H]2O`, the Potency entry was “inactive”.

On to `C/C=C/C(=O)C1(O)CC2CC(C(=O)O)CC(C)C2C1C1=C2C(=O)NC(=O)C2=C(CCCCC)C(C)O1` (stereo not given), for which the Potency is 7.41 µM (active).

Regarding `CC1=C(C)C(=O)OC(C(C)C2(O)CCC3C4C5OC5C5(O)CC=CC(=O)C5(C)C4CCC32C)C1` (stereo not given), the Potency result is “inactive”. Next, `CN1CC[C@@]2([C@@]34CCN(C)[C@@H]3Nc3ccccc34)c3ccccc3N[C@@H]12`: “inactive”; `C/C(=C\CC[C@@H](C)[C@H]1CC[C@]2(C)C3=CCC4C(C)(C)[C@@H](O)C[C@@H](O)[C@]4(C)C3[C@H](O)C[C@@]12C)CO` (stereo not given in full): “inactive”; `C[C@@]12CCC[C@@](C)(C(=O)O)[C@H]1C[C@@H](O)[C@@]13C[C@@H](CC[C@@H]21)[C@](C)(O)C3`: “inactive”. Next, `C[C@@H]1CC[C@]2(C(=O)O)CC[C@]3(C)C(=C2[C@H]1C)CC[C@@H]1[C@@]2(C)CC[C@H](O)C(C)(C)[C@@H]2CC[C@]13C`: “inactive”.

Regarding `Cc1cc(C)c(O)c(C(=O)CC2CC(=O)NC(=O)C2)c1`, the Potency result is “inactive”.

`CC[C@H](C)[C@H]1NC(=O)[C@@H](NC(=O)C(C)C)[C@@H](C)OC(=O)[C@H](COC(=O)CNC(C)=O)NC(=O)[C@@H]([C@@H](C)O)NC(=O)[C@H](Cc2ccccc2)N(C)C(=O)[C@H](c2ccc(OC)cc2)NC1=O` (Isobutyryl-T[d(aIle)][Phg(4-OMe)][NMeF][d(aThr)]S([Gly-Ac]); ester 1-C): the Potency entry is “inactive”.

`C/C=C/[C@H]1[C@H]2C(=O)c3c(O)c(C)c(O)c(C)c3[C@]1(C(=O)O)C(=O)C=C2C`: the Potency result is “inactive”. As for `CO[C@H]1/C=C/CCCCC(=O)O[C@@H](/C(C)=C/[C@H](C)C(=O)C[C@H](O)CC2CC(=O)NC(=O)C2)[C@@H](C)C1`, the Potency entry is “inactive”. `CC[C@@H](C)[C@H]1NC(=O)C(CC(C)C)NC(=O)[C@@H](CC(C)C)NC(=O)[C@H](Cc2c[nH]c3ccccc23)NC(=O)CNC(=O)[C@@H](CC(N)=O)NC1=O` (stereo partly drawn) (cyclo(GW[dL][ξL][dI][dN])): the Potency entry is “inactive”. In the case of `C[C@@]12C[C@@H](C[C@@H]3C(=O)O[C@@H](c4ccoc4)[C@H](OC(=O)c4ccccc4)[C@@H]31)OC2=O`, the Potency result is “inactive”. Next, `COc1cc2c(cc1OC)[C@@H](c1ccc3c(c1)OCO3)C(C)C(C)C2=O` (stereo not given in full): “inactive”.

As to `C/C(=C\[C@H](C)C(=O)CCCC1CC(=O)NC(=O)C1)[C@@H]1OC(=O)/C=C/CC/C=C/[C@H](O)[C@@H](O)[C@@H]1C`, the Potency result was “inactive”. Under `COc1cc(C2C3=C(Cc4cc5c(cc42)OCO5)C(=O)OC3)cc(OC)c1OC` (stereo not given) stands “inactive”. Take `COC(=O)c1cccc2oc(-c3cccc4oc(-c5c(C)cccc5O)nc34)nc12`: the Potency result is “inactive”. Under `COc1cc(/C=C/C(=O)OC[C@@H](Cc2ccc(O)c(OC)c2)[C@@H](COC(=O)/C=C/c2ccc(O)c(OC)c2)Cc2ccc(O)c(OC)c2)ccc1O` stands “inactive”; under `COC(=O)[C@]1([C@H]2CCC(=O)O2)CC(=O)c2c(O)cc(C)cc2O1`, “inactive”. Take `C[C@]12CC[C@]3(C1)[C@H](CC2=O)C[C@@H](OC(=O)c1ccccc1)[C@H]1[C@](C)(C(=O)O)CCC[C@@]13C`: the Potency entry was “inactive”. Under `C[C@@]12CCC[C@@](C)(C(=O)OP(=O)(O)OC[C@H]3O[C@@H](n4cnc5c(N)ncnc54)[C@H](O)[C@@H]3O)[C@H]1C[C@@H](O)[C@@]13C[C@@H](CC[C@@H]21)[C@](C)(O)C3` stands “inactive”; under `CN1C(=O)C(=O)N2C(=C[C@]3(c4c[nH]c5ccccc45)c4ccccc4N[C@H]23)C1=O`, “inactive”. As to `C[n+]1cc2cc(C(N)=O)[nH]c3c(=N)c(Cl)c(N)c1c23`, the Potency entry was “inactive”.

In the case of `CC(C)=CCC[C@]12c3cc4c(cc3CC[C@@]1(C)[C@H](C)CC[C@@H]2O)[nH]c1ccccc14`, the Potency result is “inactive”. Regarding `C/C1=C/[C@@H](C)[C@H](O)[C@@H](O)/C=C/CC/C=C/C(=O)O[C@@H]1[C@H](C)C(=O)CCCC1CC(=O)NC(=O)C1`, the Potency entry is “inactive”. Next, `COc1ccc2[nH]c3c(c2c1)CCN1C[C@H]2C[C@@H](OC(=O)c4cc(OC)c(OC)c(OC)c4)[C@H](OC)[C@@H](OC)[C@H]2C[C@H]31`: “inactive”; `CO[C@H]1[C@@H](OC(=O)/C(C)=C\[C@@H]2O[C@@H]2[C@H]2O[C@H]2C)[C@H](O)[C@H](OCC23C[C@@H]4[C@H](C)CC[C@H]4C4(C=O)CC2C=C(C(C)C)C34C(=O)O)O[C@@H]1C` (stereo not given in full): “inactive”; `C=C[C@](Cl)(CBr)CCC=C(C)C`: “inactive”. `CN1CC[C@]2(c3cccc4c3N[C@H]3N(C)CC[C@@]43[C@]34CCN(C)[C@H]3Nc3ccccc34)c3ccccc3N[C@H]12`: the Potency entry is “inactive”. Next, `C[C@]12CCC[C@](C)(C(=O)O)[C@@H]1CC[C@@]1(C)c3cocc3CC[C@H]21`: “inactive”; `CC(C)[C@@H]1CC(=O)c2coc3c2[C@H]1C[C@@H](C)C3=O`: “inactive”; `C=C[C@]1(C)CC[C@@H]([C@H](C)C(=O)/C=C/C(C)(C)O)O1`: “inactive”. `CC[C@H](O)CCCCC[C@@H]1NC(=O)[C@H]2CCCCN2C(=O)[C@H]([C@H](C)CC)NC(=O)[C@H](Cc2cn(OC)c3ccccc23)NC1=O`: the Potency result was “inactive”. In the case of `C=C1C[C@H]2O[C@@H]3[C@@H]4[C@H](CC[C@@](C)(O)[C@@H]42)[C@H](C)COC3(C)[C@@H](OC(=O)CCCCCCC)C[C@H]1O` (stereo not given in full), the Potency entry was “inactive”. On to `C=C1CC[C@@H](Br)C(C)(C)[C@]12CC=C(C)C(=O)C2`, for which the Potency result was “inactive”.

On to `CCC(C)=C1OC(=O)[C@H](C)[C@H](O)[C@H](Cc2cccnc2)NC(=O)C(NC(=O)c2ncccc2O)C(C)OC1=O` (stereo not given in full), for which the Potency entry is “inactive”.

Consider `COc1cc2ccc(=O)oc2c(O)c1O[C@@H]1O[C@H](CO)[C@@H](O)[C@H](O)[C@H]1O`, for which the Potency result is “inactive”. As to `C=C[C@@]1(C)CC[C@@H]([C@H](C)C(=O)/C=C/C(C)(C)O)O1`, the Potency result was “inactive”. Under `C/C=C/C1C=CC2CC(C)CC(C)C2C1C(=O)CC(=O)NC(CO)C/C=C/CCCCC` (stereo not given) stands “inactive”.
